Compound activity: PubChem BioAssay, National Center for Advancing Translational Sciences (NCATS)
The sample as a whole holds a higher share of hits than the screen did.
Pf Dd2 inh: qHTS Primary assay for Inhibitors of Plasmodium falciparum Dd2 growth in vitro | P. falciparum Dd2 growth, SYBR Green, 72 h | Potency, µM (titrated, usually from 28.9 µM), most hits filed as inhibitors | 120,000 tested, 4.3% active | AID 1347417, 2020; active = well fitted inhibition curve with a large enough effect; note: nearly all actives have a fitted effect of over 65% in size
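Infected erythrocytes (Dd2, 0.3% parasitemia, 2.5% hematocrit final) are added to compound in RPMI-1640/Albumax II medium, grown 72 h at 37C in low oxygen, then lysed with saponin/Triton-X containing SYBR Green and read by fluorescence.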
Numbers stand for hits; 0 = inactive.

SMILES	Pf Dd2 inh
CN1CC(=O)N(C2CCCNC2)Cc2c(NCc3ccc4c(c3)OCO4)ncnc21 (stereo not drawn)	0
CCc1nc(-c2c3n(c(=O)n(Cc4c(F)cccc4Cl)c2=O)CCCC3)no1	0
Cc1ccccc1-c1nccn2c(C3CN(Cc4ccccc4O)C3)ncc12	0.355µM
COC(=O)c1ccc(OCC2c3cc(OC)c(OC)cc3CCN2C(=O)c2ccc(F)cc2)cc1 (stereo not drawn)	11.2µM
Cc1ccc(C)c(NC(=O)N2CCCC(c3noc(COc4ccccc4F)n3)C2)c1 (stereo not drawn)	0
CC(C)(C(=O)NCc1ccccn1)C1CCOCC1	0
CCc1c(C)c(C#N)c2nc3ccccc3n2c1Nc1cccc(C(F)(F)F)c1	2.2µM
COC(=O)c1c(NC(=O)c2nc(SCc3ccc(F)cc3)ncc2Cl)sc2c1CCCC2	0
COc1cccc(-c2nn3c(=O)cc(CN4CCN(C(=O)COc5ccccc5C)CC4)nc3s2)c1	11.2µM
Cc1cccc(NC(=O)N2CCC(CC(=O)NCc3ccccc3)C2)c1C (stereo not drawn)	0
CC(C)(C)c1ccc(NC(=O)O[C@@H]2CO[C@H]3[C@@H]2OC[C@@H]3Nc2nccc(C(C)(C)C)n2)cc1	0
COc1ccccc1-c1nnc(C2CCN(S(=O)(=O)c3ccc(F)c(C)c3)CC2)o1	0
Cc1ccc(C(=O)N2CCc3nc(C)nc(-c4ccc(O)cc4)c3C2)cc1	0
COC(=O)c1ccc(Cn2c(=O)cc(C)c3c(C)nn(C)c32)cc1	0
COCC(=O)NC[C@H]1C[C@@H]2CCN1C[C@@H]2c1cc(-c2ccccc2)nc(C)n1	0
O=S(=O)(c1ccc(Cl)cc1)c1nnn2c1nc(NCc1cccs1)c1sccc12	0
O=C(COc1ccc(F)cc1)N1CCCC(c2noc(COc3ccccc3)n2)C1 (stereo not drawn)	6.31µM
COc1ccc2[nH]c3c(c2c1)CCNC31CCNCC1	0
CCCCN(CCCC)CCNC(=O)Cn1nc(CC)n2c(cc3sccc32)c1=O	0
Cc1ccc2c(c1)-c1c(c(C(=O)N3CCN(c4cc(C)ccc4C)CC3)nn1C)CS2	12.6µM
CC(=O)N1CC2(Cc3ccccc31)CN(C(=O)NC1CCCC1)C2	0
CCC(CC)C(=O)N1CCC(Oc2nccnc2N(C)C)C1 (stereo not drawn)	0
Cc1cc(C)c(S(=O)(=O)c2nnn3c2nc(NCc2ccc(F)cc2)c2ccccc23)c(C)c1	0
Cc1nc2c(c(-c3ccc(Cl)cc3)n1)CCN(C(=O)c1ccccc1Cl)CC2	0
COc1cccc(-c2ncnn2-c2sc3c(c2C#N)CCCCC3)c1OC	0
SMILES	Pf Dd2 inh
COC[C@H]1CCCN1Cc1nc(C2(O)CCN(C3COC3)CC2)cs1	0
COC[C@H]1NC(=O)CC[C@H]1C(=O)N1CCCCCC1	0
COc1ccc(NC(=O)c2ccc3c(c2)NC(C)(COc2ccccc2)CO3)cc1OC (stereo not drawn)	0
CCn1cc(CN2CCCCCCNC(=O)[C@@H]3CCC[C@@H]32)cn1	0
CCOc1ccccc1CNCCSc1nnnn1C	0
CC(=O)NCCCC(=O)N1CCOC2(CCN(C(=O)c3ccccc3)CC2)C1	0
CN(C)c1cccc(C(=O)NC2CCN(c3cc(-c4ccc(F)cc4)[nH]n3)CC2)c1	0
Cc1nnc(-c2cc(-c3cccc(O)c3)ccn2)n1CCc1ccccc1	0
COCCCNC(=O)c1ccc2c(c1)C(O)CCCCCN2CCOC (stereo not drawn)	0
O=c1[nH]c2cccnc2n1Cc1ccccc1	0
Cc1ccc(Cn2c(CN3CCC(C(=O)NCC(C)c4ccccc4)CC3)cc3ccccc32)cc1 (stereo not drawn)	0
Cc1noc(C)c1C(=O)N1C[C@@H](CO)[C@H](c2ccncc2)C1	0
CCNC(=O)N1CCC(c2noc(COc3ccc(C)cc3)n2)CC1	10µM
CNC(=O)N1Cc2ccccc2OC2(CCN(C(C)C)CC2)C1	0
Cc1cccc(Cn2c(CN3CCC(C(=O)NCc4cccnc4)CC3)cc3ccccc32)c1	0
CC1=NS(=O)(=O)N(C)C=C1C(=O)OCc1nc(-c2ccccc2)oc1C	0
Cc1ccc(NS(=O)(=O)c2cc(Br)cc3c2N(C(=O)C2CC2)CC3)cc1C	0
COCc1cc(C[C@@H]2CC[C@H](O)[C@@H](CNC3CCN(C)CC3)O2)no1	0
COc1ccc(-c2onc(C)c2C(=O)N(C)Cc2cc(OC)c(OC)c(OC)c2)cc1	10µM
COc1ccc(Cn2c(C(=O)O)c(CNCCc3ccco3)c3ccc(C)cc32)cc1	0
COCCN1C(=O)c2cccn2CC1CNS(=O)(=O)c1ccc2c(c1)C(C)(C)C(=O)N2 (stereo not drawn)	0
O=C(O)COc1ccc(-c2nccc3c2C(=O)N(Cc2cccc(C(F)(F)F)c2)CC(CNC(=O)c2cccc(Cl)c2)O3)cc1 (stereo not drawn)	10µM
Cc1ccc(NC(=O)Cn2c(N3CCC(C)CC3)nc(C)cc2=O)c(C)c1	0
C=Cc1ccc(Cn2c(C(=O)O)c(CNCCc3ccco3)c3ccc(C)cc32)cc1	0
COc1ccc(CNC(=O)C[C@@H]2CCNC[C@@H]2Cc2cc(CN3CCOCC3)on2)cc1	0
SMILES	Pf Dd2 inh
COC(=O)CNC(=O)c1ccc(CN2C(=O)NC3(CCS(=O)(=O)CC3)C2=O)cc1	0
CCN(CC)C(=O)C(C)[C@@H]1CC[C@@]2(C)CC[C@H](NC(=O)CC(C)(C)C)[C@@H](C)[C@@H]2[C@H]1O (stereo partly drawn)	0
Cc1ccc(C(=O)N[C@H]2CO[C@H]3[C@@H]2OC[C@@H]3Nc2nccc(C(C)(C)C)n2)cc1	11µM
Cc1ccccc1NC(=O)CC(=O)N1CCC(Oc2ccccc2C)CC1	0
Cc1cn2cc(C(=O)N(C)CCC(O)c3ccccc3)ccc2n1 (stereo not drawn)	0
CC(C)CC(=O)N1C[C@@H](Oc2ccccc2)C[C@H]1C(=O)N1CCCC1	0
CCC(=O)N1CCc2cc(Br)cc(S(=O)(=O)N3CCCC(C(=O)Nc4cccc(F)c4)C3)c21 (stereo not drawn)	3.55µM
O=C(c1ccc(C2CCNC2)cc1)N(Cc1ccccc1)CC1CCC1 (stereo not drawn)	13µM
CCc1nc2c(=O)n(CC(=O)NCc3ccc4c(c3)OCO4)nc(C)c2s1	0
Cc1ccc(Nc2nc(C)c(NC(=O)c3ccc(C)cc3)c(Nc3ccc(C)cc3)n2)cc1	8.91µM
Cc1ccc(-n2ccnc(NCCc3ccccc3)c2=O)cc1C	0
O=C(COc1ccc(F)cc1)N1CCC(n2cc(-c3nc(C4CC4)no3)nn2)C1 (stereo not drawn)	5.62µM
COc1ccc([C@H](C)NC(=O)c2c(C)noc2-c2cc(OC)c(OC)c(OC)c2)cc1	0
COc1ccc(Cn2c(C(=O)O)c(CNCc3ccc(OC)cc3OC)c3ccc(C)cc32)cc1	6.3µM
Cc1ncsc1CN1CCCCCNC(=O)[C@@H]2CCC[C@@H]21	0
COc1ccc(CNC(=O)CC[C@@H]2CNC(=O)[C@@H]3C[C@H](NCc4cn(C)c5ccccc45)CN23)cc1	0
CN(C)CC1(O)CCC2(CCN(S(=O)(=O)c3ccccc3)CC2)CC1	0
COc1cc2c(cc1CCc1ccccc1)N([S+](=O)([O-])c1ccc3c(c1)CCO3)CC21CCN(C(C)=O)CC1	10µM
O=c1c2ccccc2nc2sc(Nc3cccc(C(F)(F)F)c3)nn12	0
CCOC(=O)NC1(C(F)(F)F)NC(=O)N(c2ccc(C)c(C)c2)C1=O (stereo not drawn)	0
O=C(c1ccco1)N1CCN(c2nc3ccc(Cl)cc3s2)CC1	0
